The values below come from PubChem BioAssay (NCATS).

Results filed as inconclusive are left out. Values without a mark were called inactive. Activity calls are given as the source filed them. Calls follow the shape of the dose curve; as a rule, active = well fitted curve in the direction sought with a large enough effect; inconclusive = small, poorly fitted or top-dose-only effect, or another doubt; inactive = no such curve, though single readings can be large; an effect the other way counts as inactive or inconclusive.

Test [1] can be described thus: qHTS of pediatric cancer cell lines to identify multiple opportunities for drug repurposing: Primary screen for BT-12 cells (AID 1347101). Also: nearly all actives have a fitted effect of over 25% in size. Also: potency is read from the fitted curve at half-maximal effect. The procedure, abridged: (§1)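 Cells (500-1,000/well) rested 5 h, then received compounds for 48 h; metabolically active cells were measured by CellTiter-Glo luminescence. Final concentrations spanned up to 46 µM (MIPE, 11-point) or 0.59 nM-46 µM (NPC, 8-point) in primary screens, 11-point in follow-ups.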
A general note: Quantitative high-throughput screening tests each substance at several concentrations.

A short description of test [2]: qHTS of pediatric cancer cell lines to identify multiple opportunities for drug repurposing: Primary screen for Rh18 cells (AID 1347102). Also: nearly all actives have a fitted effect of over 65% in size. Also: potency is read from the fitted curve at half-maximal effect. A digest of the protocol:
as §1

The nature of test [3]: qHTS of pediatric cancer cell lines to identify multiple opportunities for drug repurposing: Primary screen for OHS-50 cells (AID 1347103). Also: nearly all actives have a fitted effect of over 40% in size. Also: potency is read from the fitted curve at half-maximal effect. A digest of the protocol:
as §1

Test [4] is described as follows: qHTS of pediatric cancer cell lines to identify multiple opportunities for drug repurposing: Primary screen for RD cells (AID 1347104). Also: nearly all actives have a fitted effect of over 55% in size. Also: potency is read from the fitted curve at half-maximal effect. A digest of the protocol:
(§2)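 Viability was measured as metabolically active cells after 48 hours of treatment, read by CellTiter-Glo luminescence. Compounds were tested at multiple final concentrations, giving concentration-response curves.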

A short description of test [5]: qHTS of pediatric cancer cell lines to identify multiple opportunities for drug repurposing: Primary screen for MG 63 (6-TG R) cells (AID 1347105). Also: nearly all actives have a fitted effect of over 50% in size. Also: potency is read from the fitted curve at half-maximal effect. A digest of the protocol: as §2
Test [6] in a line: qHTS of pediatric cancer cell lines to identify multiple opportunities for drug repurposing: Primary screen for control Hh wild type fibroblast cells (AID 1347106). Also: nearly all actives have a fitted effect of over 55% in size. Also: potency is read from the fitted curve at half-maximal effect. A digest of the protocol:
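Cells (500-1,000/well) in growth media were settled 5 h at 37 degrees C, then given compounds for 48 h. Viability was read as CellTiter-Glo luminescence. Primary runs used MIPE at 11 points (0.78 nM-46 µM) and NPC at 8 points (0.59 nM-46 µM); follow-ups used 11 points.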

Test [7] in a line: qHTS of pediatric cancer cell lines to identify multiple opportunities for drug repurposing: Primary screen for Rh30 cells (AID 1347107). Also: series mostly up to about 46 µM; nearly all actives have a fitted effect of over 75% in size. The procedure, abridged: as §1
Test [8] can be described thus: qHTS of pediatric cancer cell lines to identify multiple opportunities for drug repurposing: Primary screen for Rh41 cells (AID 1347108). Also: nearly all actives have a fitted effect of over 70% in size. Also: potency is read from the fitted curve at half-maximal effect. A digest of the protocol: as §2
A short description of test [9]: qHTS of pediatric cancer cell lines to identify multiple opportunities for drug repurposing: Primary screen for LAN-5 cells (AID 1347100). Also: potency is read from the fitted curve at half-maximal effect. A digest of the protocol: as §1
Test [10] can be described thus: qHTS of pediatric cancer cell lines to identify multiple opportunities for drug repurposing: Confirmatory screen for A673 cells (AID 1347110).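 Also: cells exposed to compound for 48 h before the viability read; nearly all actives have a fitted effect of over 65% in size.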 Also: potency is read from the fitted curve at half-maximal effect. The procedure, abridged:
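Viability was read as ATP luminescence (CellTiter-Glo) after 48 h of compound exposure at 37 C in A673 cells seeded at 500-1,000/well. Titrations reached 46 uM final, with 11 points in the confirmatory screen. Concentration-response curves were fitted directly.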

Test [11] in a line: qHTS of pediatric cancer cell lines to identify multiple opportunities for drug repurposing: Confirmatory screen for LAN-5 cells (AID 1347113). Also: nearly all actives have a fitted effect of over 65% in size. Also: potency is read from the fitted curve at half-maximal effect. The procedure, abridged: as §1
Test [12] can be described thus: qHTS of pediatric cancer cell lines to identify multiple opportunities for drug repurposing: Confirmatory screen for SJ-GBM2 cells (AID 1347116). Also: nearly all actives have a fitted effect of over 60% in size. Also: potency is read from the fitted curve at half-maximal effect. The procedure, abridged: (§3)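 Viability measured as metabolically active cells via CellTiter-Glo luminescence following 48 hours of compound exposure, 11-point dilutions in confirmatory testing. 500-1,000 cells/well plated 5 hours before dosing; controls were DMSO and 2.3 µM bortezomib.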

The nature of test [13]: qHTS of pediatric cancer cell lines to identify multiple opportunities for drug repurposing: Confirmatory screen for control Hh wild type fibroblast cells (AID 1347121). Also: nearly all actives have a fitted effect of over 70% in size. A digest of the protocol: as §1
A short description of test [14]: qHTS of pediatric cancer cell lines to identify multiple opportunities for drug repurposing: Confirmatory screen for Rh41 cells (AID 1347123). Also: potency is read from the fitted curve at half-maximal effect; nearly all actives have a fitted effect of over 60% in size. The procedure, abridged:
as §1

A short description of test [15]: qHTS of pediatric cancer cell lines to identify multiple opportunities for drug repurposing: Confirmatory screen for DAOY cells (AID 1347114). Also: potency is read from the fitted curve at half-maximal effect; nearly all actives have a fitted effect of over 65% in size. The procedure, abridged: as §3
A short description of test [16]: qHTS of pediatric cancer cell lines to identify multiple opportunities for drug repurposing: Confirmatory screen for NB-EBc1 cells (AID 1347115).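 Also: potency is read from the fitted curve at half-maximal effect; cells exposed to compound for 48 h before the viability read; nearly all actives have a fitted effect of over 45% in size.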 A digest of the protocol: as §1
Test [17] is described as follows: qHTS of pediatric cancer cell lines to identify multiple opportunities for drug repurposing: Confirmatory screen for BT-37 cells (AID 1347117). Also: nearly all actives have a fitted effect of over 55% in size. Also: potency is read from the fitted curve at half-maximal effect. A digest of the protocol: as §1
Test [18] can be described thus: qHTS of pediatric cancer cell lines to identify multiple opportunities for drug repurposing: Confirmatory screen for TC32 cells (AID 1347118). The procedure, abridged: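 Measured quantity: luminescence from CellTiter-Glo, reflecting metabolically active TC32 cells following 48 h of compound. Curves came straight from multi-point titrations, with 8 or 11 points in primary and 11 in confirmatory screening.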

The nature of test [19]: qHTS of pediatric cancer cell lines to identify multiple opportunities for drug repurposing: Confirmatory screen for MG 63 (6-TG R) cells (AID 1347119). Also: nearly all actives have a fitted effect of over 55% in size. Also: potency is read from the fitted curve at half-maximal effect. The procedure, abridged:
as §1

Test [20] is described as follows: qHTS of pediatric cancer cell lines to identify multiple opportunities for drug repurposing: Confirmatory screen for NB1643 cells (AID 1347109). Also: potency is read from the fitted curve at half-maximal effect; nearly all actives have a fitted effect of over 45% in size. A digest of the protocol:
as §1

In the case of `COc1cccc2c1C(=O)c1c(O)c3c(c(O)c1C2=O)C[C@@](O)(C(C)=O)C[C@@H]3O[C@H]1C[C@H](N)[C@H](O)[C@H](C)O1`, the Potency in [1] is 0.55 µM (active); in [2], 0.473 µM (active); in test [3], 0.347 µM (active); in test [4] it was 1.19 µM (active); in [5], 4.22 µM (active); in [6] it was 16.8 µM (active). In addition, in test [8], the Potency is 0.75 µM (active). Besides, the Potency result in test [7] is “inactive”.

Turning to `C[C@]12CC[C@H]3[C@@H](CCC4=CC(=O)CC[C@@]43C)[C@@H]1CC[C@@H]2C(=O)CO`, the Potency result in test [9], in [2], in test [4], in test [5], in test [6] and in [7] was “inactive” in each case. Moreover, the Potency result in test [8] is “inactive”.

Consider `COc1cc2c(cc1OC)C(=O)C(CC1CCN(Cc3ccccc3)CC1)C2` (stereo not given), for which the Potency entry in [1], in test [2], in test [4], in [5], in test [6] and in test [7] was “inactive” each time. Moreover, the Potency result in test [8] was “inactive”.

As for `CC(=O)N(O)CCCCCNC(=O)CCC(=O)N(O)CCCCCNC(=O)CCC(=O)N(O)CCCCCN`, the figures for the Potency in [1] and in test [3] were 12.3 µM (active) and 13.8 µM (active), respectively.

Take `CCOC(=O)[C@H](CCc1ccccc1)N[C@@H](C)C(=O)N1Cc2ccccc2C[C@H]1C(=O)O`: the Potency entry in [9], in test [2], in test [3], in test [4], in test [5] and in [6] was “inactive” throughout. Besides, the Potency result in [7] was “inactive”.

Turning to `COc1ccc(/C=C/C(=O)c2ccc(OC)cc2OC)cc1`, the Potency in [9] is 21.1 µM (active). Further, the Potency entry in test [5] and in test [6] was “inactive” throughout.

Take `O=C(Nc1ccc(Oc2ccc(Cl)cc2)c(Cl)c1)c1cc(I)cc(I)c1O`: the Potency result in test [1], in test [2], in [6], in [7] and in test [8] was “inactive” throughout.

`CN(C(=O)CN(CCO)CC(=O)N(C)C(C)(C)Cc1ccccc1)C(C)(C)Cc1ccccc1`: the figures for the Potency in [1] and in [3] were 12.3 µM (active) and 17.4 µM (active), respectively. Also, the Potency result in [4], in test [5], in [6], in test [7] and in test [8] was “inactive” each time.

Regarding `Nc1ccc(C(=O)Nc2ccccc2N)cc1`, the Potency in test [9] was 6.68 µM (active); in [2], 16.8 µM (active); in test [3], 6.17 µM (active). In addition, the Potency entry in [6] and in test [7] was “inactive” in each case.

On to `CC(=O)[C@H]1CC[C@H]2[C@@H]3C[C@H](C)C4=CC(=O)CC[C@]4(C)[C@H]3[C@@H](O)C[C@]12C`, for which the Potency entry in test [9], in test [2], in test [4], in test [5], in test [6] and in test [8] was “inactive” in each case. Besides, the Potency result in [10], in test [11], in test [12] and in [13] was “inactive” in each case. Moreover, the Potency in test [14] was 10.4 µM (active).

`CC(C)(C)CC(C)(C)c1ccc(O)c(Cc2ccc(Cl)cc2Cl)c1`: the Potency was 21.1 µM (active) in [9], 24.6 µM (active) in test [3] and 26.6 µM (active) in test [5]. Further, the Potency result in [6] was “inactive”.

Take `COCc1c(C(C)C)nc(C(C)C)c(/C=C/[C@@H](O)C[C@@H](O)CC(=O)O)c1-c1ccc(F)cc1`: the Potency in [9] is 3.76 µM (active); in test [3], 0.309 µM (active); in test [4] it was 1.68 µM (active); in [5] it was 0.0841 µM (active); in test [10], 0.414 µM (active); in [11] it was 13.1 µM (active). Also, the Potency in test [15] was 0.414 µM (active); in [16] it was 4.14 µM (active); in test [12] it was 2.61 µM (active); in test [17] it was 1.65 µM (active); in test [18] it was 0.928 µM (active); in [19] it was 0.0369 µM (active). In test [14], the Potency was 2.33 µM (active). In addition, the Potency result in test [6], in test [7] and in test [13] was “inactive” throughout.

As for `CC(C)=CCC1C(=O)N(c2ccccc2)N(c2ccccc2)C1=O`, in test [9], the Potency was 29.9 µM (active). Further, the Potency result in test [2], in [4], in test [5], in [6], in test [7] and in [8] was “inactive” each time.

With `CCN(CCCc1ccccc1)CCCc1ccccc1`, the Potency result in test [9], in test [2], in [5], in [6] and in [7] was “inactive” in each case.

With `C/C=C(/C(=C/C)c1ccc(O)cc1)c1ccc(O)cc1`, the Potency result in test [9], in test [6] and in test [8] was “inactive” in each case. The Potency in test [3] is 21.9 µM (active).

As to `COc1cc(N)c(Cl)cc1C(=O)NC1CCN(CCCOc2ccc(F)cc2)CC1OC` (stereo not given), the Potency entry in [9], in test [2], in test [5], in test [6] and in test [7] was “inactive” throughout. For the same compound, the Potency in [3] is 30.9 µM (active).

Regarding `CN1CCC(=C2c3ccccc3Sc3ccccc32)CC1`, the Potency result in test [9], in test [5], in test [6], in [7] and in [8] was “inactive” throughout. Further, the Potency in test [3] was 17.4 µM (active).

In the case of `Cc1c(C)n(Cc2ccccc2)c2ccc(C(=O)OCCN(C)C)cc12`, the Potency entry in [9], in test [4], in test [6] and in test [8] was “inactive” in each case.

With `COc1ccc(CCN2CCC(Nc3nc4ccccc4n3Cc3ccc(F)cc3)CC2)cc1`, the Potency in test [9] was 23.7 µM (active); in test [3], 30.9 µM (active); in test [4] it was 26.6 µM (active); in test [5], 16.8 µM (active).

Regarding `Cc1cccc(C)c1NC(=O)CN1CCN(CCCC(c2ccc(F)cc2)c2ccc(F)cc2)CC1`, the Potency result in test [1], in test [2], in test [4], in [5], in [7] and in test [8] was “inactive” each time.

Consider `O=C(Nc1ccc(Cl)c(Cl)c1)C1CC1`, for which the Potency entry in test [9], in [2], in test [4], in [5], in test [6] and in [7] was “inactive” in each case. Besides, in [8], the Potency entry was “inactive”.

With `Oc1ccc(O)cc1`, the Potency is 7.5 µM (active) in test [9], 18.5 µM (active) in test [20], 14.7 µM (active) in [16] and 20.8 µM (active) in [18]. Further, the Potency entry in test [2], in test [4], in test [5], in test [6], in [7] and in test [12] was “inactive” in each case. Further, the Potency result in [17], in test [19] and in test [13] was “inactive” each time.

`CCCCCCCCCCCCCCCCOP(=O)([O-])OCC[N+](C)(C)C`: the Potency result in test [1], in test [2], in test [6] and in [7] was “inactive” each time.

As to `C[C@@H](CN(C)C)CN1c2ccccc2Sc2ccccc21`, the Potency result in test [9], in test [5], in test [6] and in [8] was “inactive” each time. For the same compound, the Potency in [3] is 21.9 µM (active).

`CCCCOc1cc(C(=O)NCCN(CC)CC)c2ccccc2n1`: the Potency result in [1], in test [2], in [3], in [5], in test [6] and in [7] was “inactive” throughout. The Potency result in test [8] was “inactive”.
